Test results published in the supplement of paper PMC3334620.
In all, about 33,000 sequences were measured (“E-score (-0.5 to 0.5)”: median about -0.017, highest 2% from about 0.3 on). What follows is part of a selection rich in the highest values, with near analogues and random picks from the rest.

molecular target: T1, Sut1 (UniProt P53032); experiment: PBM E-score (8-mer binding enrichment) (E-score (-0.5 to 0.5)); higher = stronger / more preferred TF binding; conditions: protein concentration: 200 nM; construct: GST-full length
T1 sequence: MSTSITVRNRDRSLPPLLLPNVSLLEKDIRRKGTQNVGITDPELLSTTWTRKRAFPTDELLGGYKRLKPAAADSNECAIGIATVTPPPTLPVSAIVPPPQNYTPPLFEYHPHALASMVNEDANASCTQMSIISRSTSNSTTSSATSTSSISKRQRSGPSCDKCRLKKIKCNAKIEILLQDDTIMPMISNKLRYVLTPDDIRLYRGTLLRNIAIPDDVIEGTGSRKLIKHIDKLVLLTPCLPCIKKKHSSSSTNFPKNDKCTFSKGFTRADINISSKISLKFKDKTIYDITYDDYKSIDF
Outline: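 Yeast transcription factors, full-length or as DNA-binding domains, were expressed with a GST tag using PURExpress in vitro transcription/translation. At about 100-200 nM they were applied to universal all-10-mer Agilent arrays, double-stranded by primer extension on fresh or once-stripped slides. Fluorescent anti-GST detected bound protein, and masliner normalised the scans. E-scores for ungapped eight-base words, pooled with reverse complements, came from the Universal PBM Analysis Suite.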

Sequence | PBM E-score
ACGCTGTA | -0.0391
AGCTCCAC | -0.0851
TGTTTTAA | 0.253
CCGCGACC | -0.177
AAATATAT | 0.365
ACACTCCT | -0.0674
ACGTACTA | -0.0235
CCGGAGCA | 0.307
ACTTCCGA | 0.245
AGACTCCT | -0.142
ATTGAGTG | 0.0241
CTCTTAAC | 0.042
ACAGTTCG | 0.183
AATATAGC | 0.0924
ACCGGAAT | 0.204
AAATAATA | 0.311
ACACTAAG | -0.0951
AATCACAT | 0.139
CGGGGTTC | 0.398
TTTGAAAA | 0.31
GGTAATAA | 0.188
CCTCCGTC | -0.0539
ATGTCCGG | 0.451
ATTCGTAC | 0.154
CGCCATTA | 0.0246

Sequence | PBM E-score
TATAATCA | 0.203
ACTAATCA | 0.139
ATATATAT | 0.302
ATATAAAC | 0.227
CGATCCTC | -0.124
CATGTCTC | -0.0334
GTTCGGTA | 0.141
CAATTTAA | 0.317
CAACGCAA | 0.111
GAAGCTCA | -0.033
GAGTCCGA | 0.476
TACTCCGA | 0.491
CCTCGGTA | -0.0533
CAGGCCTA | -0.108
CTCGTTCA | -0.205
CCGAGAAA | 0.339
GTATCGGA | 0.281
ATAAATAT | 0.341
AAACAAAA | 0.197
CTTCGGGC | -0.277
ATACCGGA | 0.326
CACGGTAA | 0.0752
CAAGATTC | 0.235
CGAAACAC | 0.0972
GTACGGAA | 0.22

Sequence | PBM E-score
ACCCGGAA | 0.197
TAGCCCCA | -0.121
CGTTCGTA | 0.15
GGCCAGCA | -0.168
AAGCGCGC | 0.105
ATTCTCAG | 0.00054
AGGGGCGG | -0.158
TCAACGGA | 0.246
AACTTTAA | 0.325
GCGCCAGA | -0.088
AATCCGAA | 0.159
ACGGATAA | 0.103
GAGTGAAC | -0.111
AGAAATGC | 0.048
CGGAGATC | 0.445
AATCGGAG | 0.396
AAAAGTCA | 0.15
ATTCGGCG | -0.0582
GTTTCGTA | 0.0481
AGTTCGGA | 0.352
ACCCCGGG | 0.347
AGCGGACC | 0.00064
AACTAGAG | 0.0891
TCATATAA | 0.121
CCTCGACA | -0.288

Sequence | PBM E-score
AGTCCCAG | -0.199
ACTTGAAC | 0.157
CTGGAAAC | -0.0136
AGGATCGC | -0.214
ACACTCGG | 0.00116
AGCCACCT | -0.248
ACTGTGTA | 0.0481
AATGTGCT | 0.0947
GGAACTAC | -0.062
AACAAGCG | -0.0413
CTATCGGA | 0.337
ACCGAGAA | 0.229
CATACTCA | -0.0521
ATAGGTCA | 0.0286
AATTTAAT | 0.317
TTGATAAA | 0.328
AAATATCA | 0.161
CAGGGAGC | -0.326
ACGGACCA | 0.277
ATTGTCCC | -0.108
AAATTCCC | -0.245
ACGGAAAA | 0.243
CAGAGTCA | -0.379
ATACTGGA | 0.122
GGGACCTA | 0.0551

Sequence | PBM E-score
GCTAGTAC | -0.14
AGAGCACA | -0.0607
ACATCGGC | -0.0386
GGGACCAA | -0.115
TTAAATAA | 0.259
AGTATATC | 0.12
CCCGGAGA | 0.374
AGGGCAGA | -0.348
AAAATTAA | 0.221
ATCATTAA | 0.305
AGATGAGC | -0.0376
ATTACGGC | -0.0212
ACCGGACC | 0.364
ACAAATAG | 0.113
AGCGTCAT | -0.0756
TGTTTAAA | 0.111
GAGTTCAA | 0.152
ATCCGATA | 0.215
CTCCGGGC | 0.391
ATATTCAG | 0.04
TAGCATCA | -0.0462
TATATAGA | 0.278
GGGAGATA | -0.144
AAAGTAAT | 0.204
GACTCGCC | -0.158

Sequence | PBM E-score
CAGTTGGG | -0.207
GCTATATA | 0.118
ATGGGGAA | -0.0455
TCCGTCCA | 0.316
ACCATCGA | -0.151
CGGTTTAC | 0.00822
CAACGGAC | 0.291
CTGGAGTA | 0.0562
AGGAGTCC | 0.202
GCGCCGGA | 0.196
ATGAATAA | 0.146
CGTCGGAG | 0.422
AATTATAA | 0.335
GTCCCGGA | 0.348
CATATATA | 0.299
CCGTCCGA | 0.0411
ATTTATCG | 0.191
ACCGGATC | 0.0878
TCGGAAAA | 0.372
ACCGGAGC | 0.353
CTCCGGAA | 0.442
ACTCCTAT | 0.0886
GTCGGAAA | 0.355
AGGAGTAG | -0.0194
ATATACTC | 0.197

Sequence | PBM E-score
CGTCCGGA | 0.27
ATTAGACC | -0.183
CGTCCGAG | 0.149
AGTGAATA | 0.177
GTTGAAAA | 0.104
CCCGTAGA | -0.245
CCGGGAGC | -0.0765
ATGAACTA | 0.216
CTTAGCCC | -0.129
ATTCCGTG | 0.273
CGTTCGGC | -0.0654
CCACTCCC | -0.254
CGGGACTC | 0.0911
ACTCGGTG | -0.0621
ATTATTAG | 0.144
AGCCTAGA | -0.224
ACTCCGCA | 0.473
AAACAGTC | -0.179
CAGCATTC | -0.193
CGACGGAC | 0.349
TAACCGGA | 0.332
CTTCCGAA | 0.233
